Assay outcomes (PubChem)
D1 antagonist = antagonists of human D1 dopamine receptor | P21728 | HEK293 TREx D1 cells, calcium flux, dopamine EC80; stronger effect = lower value | activity change, negative = inhibition, % at 10 µM | 360,000 compounds, 3.2% hits | AID 504652; in the data active = activity change below about -30%; also: % is scaled to controls: 0 for no effect and ±100 for the full control effect
Target sequence (P21728 whole entry, looked up): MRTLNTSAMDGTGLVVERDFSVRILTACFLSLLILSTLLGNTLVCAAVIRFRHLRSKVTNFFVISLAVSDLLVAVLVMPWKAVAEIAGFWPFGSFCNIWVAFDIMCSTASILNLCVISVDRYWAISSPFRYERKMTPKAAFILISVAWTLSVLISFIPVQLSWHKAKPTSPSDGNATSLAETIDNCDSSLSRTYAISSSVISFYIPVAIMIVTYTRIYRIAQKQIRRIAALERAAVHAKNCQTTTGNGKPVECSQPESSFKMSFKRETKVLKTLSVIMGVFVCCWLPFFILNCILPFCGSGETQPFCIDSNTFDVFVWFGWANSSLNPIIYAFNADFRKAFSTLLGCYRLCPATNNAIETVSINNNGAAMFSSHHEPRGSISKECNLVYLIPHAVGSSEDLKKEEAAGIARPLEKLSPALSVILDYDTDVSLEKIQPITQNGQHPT
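Tetracycline-induced HEK293 T-REx cells with force-coupled D1 receptor were loaded with a no-wash calcium dye. Compound was added after a 10 s baseline and read kinetically for 180 s; EC80 dopamine was then added and calcium flux followed another 180 s.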
DRD3 antagonist = antagonists of human D3 dopamine receptor; max response, negative = inhibition, %; P35462; D3R cells, DiscoveRx beta-arrestin luminescence, antagonist mode; stronger effect = lower value; AID 652054; 360,000 compounds, 2.5% hits; in the data active = max response below about -50%; inconclusive = no clear call, values can overlap the other calls; also: % is scaled to controls: 0 for no effect and ±100 for the full control effect
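Cells plated overnight at 1500 cells/well, then exposed to library compounds with dopamine controls for 90 minutes at 37 degrees C. DiscoveRx reagent added for 30–60 minutes at room temperature; luminescence read, quantitative HTS format.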
D1 potentiator = human D1 dopamine receptor positive modulation; P21728; 360,000 compounds, 0.036% hits; HEK293 TREx D1 cells, calcium flux, dopamine EC20 potentiation; potentiation, % at 10 µM; in the data active = potentiation above about 30%; also: 0% is about no effect
D1 agonist = human D1 receptor agonism. P21728. HEK293 T-REx D1 cells, calcium flux, agonist mode. activation, % at 2 µM. 360,000 compounds, 1% hits; in the data active = activation above about 30%; also: 0% is about no effect
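Tetracycline-induced HEK293 TREx D1 cells, force-coupled to calcium signalling, were dye-loaded with a no-wash calcium kit. Compound was pin-added after a 10 s baseline. Fluorescence was read kinetically at 1 cycle/s for 180 s, with calcium rises flagged as agonism.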
DRD3 agonist = activates the human D3 dopamine receptor; D3R DiscoveRx beta-arrestin cells, luminescence, 90 min; max activation, %; 410,000 compounds, 0.58% hits; in the data active = max activation above about 30%; also: 0% is about no effect
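Agonist mode: compounds and dopamine controls were applied to plated cells for 90 min at 37 degrees C after an overnight attachment at 1500 cells/well. Luminescent read-out followed 30 - 60 minutes at room temperature with DiscoveRx detection reagent.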
* = called active by the depositor; ! = not confirmed by another sample. Compounds with a hit are over-represented: about 6% of the library has one in this group of screens.

Screening COC(=O)c1ccccc1-c1c2ccc(=N)cc-2oc2cc(N)ccc12 returned D1 antagonist -56*, DRD3 antagonist -64*, D1 potentiator -5, D1 agonist 507* and DRD3 agonist -36.
COCCCN(C(=S)Nc1cc(Cl)cc(Cl)c1)C(C)c1ccncc1 (stereo not drawn) was read as D1 antagonist -53*, DRD3 antagonist 5, D1 potentiator -3, D1 agonist 1 and DRD3 agonist -13.
Screening Clc1ccc(/C=N/Nc2ccccn2)cc1 returned D1 antagonist -31*, DRD3 antagonist 9, D1 potentiator -9, D1 agonist 2 and DRD3 agonist 1.
COc1cc(-c2nnn(CC(=O)Nc3ccc(OC(F)(F)F)cc3)n2)cc(OC)c1OC was read as D1 antagonist -32*, D1 potentiator -3, D1 agonist 2 and DRD3 agonist -29.
`CCOC(=O)c1c(C)[nH]c(CCC(=O)NCCCN2CCN(c3ccc(F)cc3)CC2)c1C` gave D1 antagonist -37*, D1 potentiator -6, D1 agonist 0 and DRD3 agonist -22.
COc1ccccc1CNC(=O)CCC1N=C2c3ccccc3N=C(SCC(N)=O)N2C1=O (stereo not drawn) was read as D1 antagonist -37*, D1 potentiator -3, D1 agonist -1 and DRD3 agonist -11.
Screening Cc1ccc(C2(C)NC(=O)N(CC(=O)Nc3c(C)n(C)n(-c4ccccc4)c3=O)C2=O)cc1 (stereo not drawn) returned D1 antagonist 13, DRD3 antagonist 9, D1 potentiator -4, D1 agonist 3 and DRD3 agonist 4.
COc1cccc(NC(=S)N(CCC(C)C)C(C)c2ccncc2)c1 (stereo not drawn) was read as D1 antagonist 1, DRD3 antagonist -11, D1 potentiator -2, D1 agonist -1 and DRD3 agonist -1.
Screening Cc1cc(=O)[nH]c(N2CCCNCC2)n1 returned D1 antagonist 12, DRD3 antagonist 4, D1 potentiator -1, D1 agonist 7 and DRD3 agonist 4.
`Cc1occc1C(=O)NC1CCCc2ccccc21` (stereo not drawn) gave D1 antagonist -17, DRD3 antagonist 13, D1 potentiator 0, D1 agonist 5 and DRD3 agonist 2.
Cc1ccc(CN(C(=O)COc2cccc([N+](=O)[O-])c2)c2ccccn2)o1 was read as D1 antagonist 1, D1 potentiator -1, D1 agonist -3 and DRD3 agonist 4.
CCSc1ncc(Cl)c(C(=O)Nc2nc3ccc(S(C)(=O)=O)cc3s2)n1 was read as D1 antagonist 8, D1 potentiator 2, D1 agonist 6 and DRD3 agonist 1.
For CSCCC(NS(=O)(=O)c1ccccc1)C(=O)OCc1nc2ccsc2c(=O)[nH]1 (stereo not drawn) the results were D1 antagonist 4, DRD3 antagonist 3, D1 potentiator -5, D1 agonist 1 and DRD3 agonist 4.
For O=C(Nc1ccc(S(=O)(=O)N2CCCCCC2)cc1)c1[nH]ncc1[N+](=O)[O-] the results were D1 antagonist -34*, D1 potentiator -6 and D1 agonist 7.
`COc1ccccc1COC(=O)Nc1c(C)nn(C)c1Cl` gave D1 antagonist -43*, DRD3 antagonist 14, D1 potentiator -8, D1 agonist 10 and DRD3 agonist 6.
Cc1cccc(N2CCN(C(=O)COc3noc4nc(C)cc(C)c34)CC2C)c1 (stereo not drawn) was read as DRD3 antagonist 22 and DRD3 agonist 34*.
`CC1(c2cccc(Br)c2)NC(=O)N(CC(=O)c2ccc3c(c2)OCCO3)C1=O` (stereo not drawn) gave DRD3 antagonist 12 and DRD3 agonist 1.
CCOc1ccc(N(C)C(=O)c2oc(=O)c3ccccc3c2-c2ccccc2)cc1 was read as D1 antagonist 3, D1 potentiator 1, D1 agonist 0 and DRD3 agonist -20.
For CC(C)(C)c1ccc(NC(=O)CSc2nnc3scc(-c4ccccc4)n23)cc1 the results were D1 antagonist 14, D1 potentiator 4, D1 agonist 3 and DRD3 agonist 22.
For COc1ccc(N2C(=O)C3ON(C4SC(=S)N(C)C4(C)C)C(c4ccc(Cl)cc4)C3C2=O)cc1 (stereo not drawn) the results were D1 antagonist 5, DRD3 antagonist 3, D1 potentiator -4, D1 agonist 4 and DRD3 agonist 1.
Screening CCN1CCN(c2ccc(S(=O)(=O)N3CCCCC3)cc2NC(=O)Cc2ccc(OC)cc2)CC1 returned D1 antagonist -31*, DRD3 antagonist 2, D1 potentiator -4, D1 agonist 44* and DRD3 agonist -5.
FC(F)(F)c1ccccc1Cc1c(-c2ccc(Cl)cc2)nc2c3ccccc3ccn12 was read as DRD3 antagonist 1 and DRD3 agonist 5.
Screening COc1ccc(-n2nnnc2C(c2ccccc2)N2CCN(C/C=C/c3ccccc3)CC2)cc1 (stereo not drawn) returned DRD3 antagonist -118* and DRD3 agonist -13.
Screening CC1(C(=O)NS(=O)(=O)c2ccccc2)CCN1C(=O)Cc1cccs1 (stereo not drawn) returned DRD3 antagonist 37 and DRD3 agonist 4.
For O=S(=O)(Nc1cccc2cccnc12)c1ccccc1 the results were D1 antagonist 4, DRD3 antagonist -71*, D1 potentiator -7, D1 agonist 2 and DRD3 agonist -23.
Screening C=CCc1ccccc1OCC(O)CN1CCN(c2ccccc2OC)CC1 (stereo not drawn) returned D1 antagonist -43*, DRD3 antagonist -139*, D1 potentiator -8, D1 agonist 16 and DRD3 agonist -12.
`O=C(Nc1ccc2oc(-c3ccncc3)nc2c1)c1ccccc1Cl` gave D1 antagonist -71*, D1 potentiator 0, D1 agonist 2 and DRD3 agonist 6.
For Cc1cccc(C)c1NC(=O)CN(CC(=O)O)CC(=O)O the results were DRD3 agonist -13.
`CCCOc1ccc(C(=O)NNC(=S)NC(=O)c2cc(-c3ccc(Cl)cc3)nc3ccccc23)cc1` gave D1 antagonist 0, DRD3 antagonist -50*, D1 potentiator -5, D1 agonist 4 and DRD3 agonist -9.
For Clc1ccc(SCCN2CCNCC2)cc1 the results were D1 antagonist -13, DRD3 antagonist -1, D1 potentiator -4, D1 agonist 8 and DRD3 agonist 4.
For COc1cc(OC)cc(-c2c(Sc3ccccc3)c3cc(-c4ccc(SC)cc4)ccc3n2C)c1 the results were DRD3 antagonist -7 and DRD3 agonist -4.
For COc1cc(OC)c(NC(=O)Nc2ccccc2OCc2cc(=O)n3cc(C)ccc3n2)cc1Cl the results were D1 antagonist -9, D1 potentiator -3, D1 agonist -2 and DRD3 agonist 6.
For CN(C)c1nc(N(C)C)n(Cc2c(Cl)cccc2Cl)n1 the results were D1 antagonist -14, DRD3 antagonist -18, D1 potentiator -2, D1 agonist 3 and DRD3 agonist -5.
